RORgamma inh: blocks mouse ROR gamma transcriptional activity; P51450; Drosophila S2 Gal4-RORgamma UAS-luciferase reporter, 20 h; Potency, µM (highest dose often 53.6 µM), actives largely listed as inhibitors; 310,000 tested, 5.4% active; also: nearly all actives have a fitted effect of over 60% in size
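Compounds are pin-transferred onto Drosophila Schneider cells expressing a copper-inducible Gal4–ROR gamma transactivation domain fusion. After 1 hr, copper sulfate is added to 700 uM final; luciferase is read 20 hr later.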
Gal4-VP16 FLuc: counter-screen for ROR gamma inhibitors: Gal4-VP16 reporter; Drosophila S2 Gal4-VP16 UAS-luciferase, luminescence, 20 h; Potency, µM (titrated, usually from 53.6 µM), usual class: inhibitors; 310,000 tested, 3.5% active;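 also: Gal4-VP16 expression switched on by copper sulfate through the metallothionein promoter; nearly all actives have a fitted effect of over 50% in size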
B2AR arrestin: agonists driving beta-arrestin recruitment to human beta2-adrenergic receptor; P07550; beta-arrestin recruitment to beta2AR, cell-based reporter; Potency, µM (highest dose often 46.1 µM), usual class: activators; 330,000 tested, 0.02% active; also: nearly all actives have a fitted effect of over 65% in size
Target sequence (P07550 whole entry, looked up): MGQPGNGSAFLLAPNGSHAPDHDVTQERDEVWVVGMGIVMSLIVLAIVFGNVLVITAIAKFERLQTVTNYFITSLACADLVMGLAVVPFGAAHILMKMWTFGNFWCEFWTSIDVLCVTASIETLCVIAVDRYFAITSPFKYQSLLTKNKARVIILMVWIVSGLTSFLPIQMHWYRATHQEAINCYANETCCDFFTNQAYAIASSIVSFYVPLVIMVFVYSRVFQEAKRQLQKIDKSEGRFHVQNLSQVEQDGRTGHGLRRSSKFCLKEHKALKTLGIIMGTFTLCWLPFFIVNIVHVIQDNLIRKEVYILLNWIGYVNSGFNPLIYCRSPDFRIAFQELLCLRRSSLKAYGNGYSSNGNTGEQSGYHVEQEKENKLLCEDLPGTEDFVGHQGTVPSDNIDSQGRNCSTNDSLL
NPSR antag: neuropeptide S receptor (human) antagonism, cAMP | Q6W5P4 | CHO-NPSR cells, cAMP TR-FRET, antagonist mode | Potency, µM (highest dose often 38.3 µM), most hits filed as inhibitors | 220,000 tested, 1% active | AID 1461; also: nearly all actives have a fitted effect of over 50% in size
Numbers stand for hits; [ ] = another dose, or the depositor's remark. Rows were chosen to be rich in hits. Some 5.7% of all compounds tested hit in one or more screens of this group. Calls follow the shape of the dose curve; as a rule, active = well fitted curve in the direction sought with a large enough effect; inconclusive = small, poorly fitted or top-dose-only effect, or another doubt; inactive = no such curve, though single readings can be large; an effect the other way counts as inactive or inconclusive.

`COc1ccc(C(=O)Nc2nc3ccc(OC)cc3s2)cc1` gave RORgamma inh 1.41µM, Gal4-VP16 FLuc 4.47µM and B2AR arrestin inactive.
`CCN(C(=O)COC(=O)/C=C/c1ccco1)C1CCCCC1` gave B2AR arrestin inactive.
Screening COc1ccc(N2CCC(CNC(=S)Nc3c(C)cc(C)cc3C)C2)cc1 (centres undefined) returned RORgamma inh 1.4µM, Gal4-VP16 FLuc 7.1µM, B2AR arrestin inactive and NPSR antag inactive.
For Cc1cc2c(cc1C)NC(c1c(C)n(C)n(-c3ccccc3)c1=O)C1=C(CC(C)(C)CC1=O)N2 (centres undefined) the results were RORgamma inh 12.6µM, Gal4-VP16 FLuc inactive, B2AR arrestin inactive and NPSR antag inactive.
`O=C(CN1CCOCC1)NNC(=S)Nc1ccccc1` gave RORgamma inh inactive, Gal4-VP16 FLuc 1.3µM, B2AR arrestin inactive and NPSR antag inactive.
`CCCCC(=O)Nc1ccc(C(=O)Nc2ccc(S(=O)(=O)Nc3ccc(C)cc3)cc2)cc1` gave RORgamma inh inconclusive, Gal4-VP16 FLuc 11µM, B2AR arrestin inactive and NPSR antag inactive.
For Cc1ccc(N2C(=S)NC3c4cc(Cl)ccc4OC2(C)C3C(=O)N(C)C)cc1 (centres undefined) the results were RORgamma inh 11µM, Gal4-VP16 FLuc inactive, B2AR arrestin inactive and NPSR antag inactive.
Screening CNC1=C(N(C(C)=O)c2ccc(Br)cc2)C(=O)c2ccccc2C1=O returned RORgamma inh 5.6µM, Gal4-VP16 FLuc 13µM, B2AR arrestin inactive and NPSR antag inactive.
`CC(C)c1ccc(NC(=O)COC(=O)c2nn(C)c(=O)c3ccccc23)cc1` gave B2AR arrestin inactive.
`CC(C)C1S/C(=N/N=C/c2cccs2)NC1=O` (centres undefined) gave RORgamma inh 0.32µM, Gal4-VP16 FLuc 0.89µM, B2AR arrestin inactive and NPSR antag inactive.
For CCC(=O)Nc1ccc(C(=O)Cn2ncc(Cl)c(Cl)c2=O)cc1 the results were RORgamma inh inactive, Gal4-VP16 FLuc inactive, B2AR arrestin inactive and NPSR antag inconclusive.
`Cc1ccccc1-c1nnc(SCC(=O)N2CCCC2)o1` gave RORgamma inh inactive, Gal4-VP16 FLuc inconclusive and B2AR arrestin inactive.
Screening COc1ccc2nc(C)cc(N3CCN(c4ccccc4)CC3)c2c1 returned RORgamma inh 14µM, Gal4-VP16 FLuc inactive and B2AR arrestin inactive.
`CS(=O)(=O)c1nc(-c2ccco2)cc(C(F)(F)F)n1` gave RORgamma inh 2.5µM, Gal4-VP16 FLuc 2.8µM, B2AR arrestin inactive and NPSR antag 10µM.
Screening CC1CCC2C(=O)OC(CN3C(=O)c4ccccc4C3=O)CN2C1c1ccc(Br)cc1 (centres undefined) returned RORgamma inh inactive[10 µM] and Gal4-VP16 FLuc inactive[10 µM].
For Cc1ccccc1NC1=C/C(=N\S(=O)(=O)c2cccs2)c2ccccc2C1=O the results were RORgamma inh 4µM, Gal4-VP16 FLuc 5.6µM, B2AR arrestin inactive and NPSR antag 3.2µM.
For Cc1ccc(N2C(=O)CC(Sc3cccs3)C2=O)cc1 (centres undefined) the results were RORgamma inh 11µM, Gal4-VP16 FLuc 7.9µM, B2AR arrestin inactive and NPSR antag inactive.
For CCCCC(=O)NC(c1ccc(N(CC)CC)cc1)c1ccc2cccnc2c1O (centres undefined) the results were RORgamma inh 2.2µM, Gal4-VP16 FLuc 2.8µM and B2AR arrestin inactive.
For CCC(C)Cn1c(C)nc2ccccc21 (centres undefined) the results were RORgamma inh 12.6µM, Gal4-VP16 FLuc 12.6µM, B2AR arrestin inactive and NPSR antag inactive.
COc1cccc(NC(=O)Nc2ccc3nc(C)c(C)nc3c2)c1 was read as RORgamma inh inconclusive, Gal4-VP16 FLuc inactive and B2AR arrestin inactive.
For COc1ccc(S(=O)(=O)N2CN3CCN(C3)C2)cc1OC the results were RORgamma inh inactive, Gal4-VP16 FLuc inactive and B2AR arrestin inactive.
Screening O=C(NC(=S)Nc1ccc(N2CCOCC2)cc1)c1cccc(Cl)c1Cl returned RORgamma inh 3.2µM, Gal4-VP16 FLuc 5µM and B2AR arrestin inactive.
`COC(=O)C1(C)C=CC2(CCCCC2)N1C(=O)c1ccccc1` (centres undefined) gave RORgamma inh 10µM and Gal4-VP16 FLuc inactive.
`Cc1ccc(CN2CCSCC2)cc1` gave RORgamma inh inactive, Gal4-VP16 FLuc inactive and B2AR arrestin inactive.
`CCOC(=O)c1ccc(NC(=O)Cn2ncc(Cl)c(Cl)c2=O)cc1` gave RORgamma inh inconclusive, Gal4-VP16 FLuc 10µM, B2AR arrestin inactive and NPSR antag 10µM.
`Cc1cc(/C=C2\SC(=S)NC2=O)c(C)n1-c1cccc(O)c1` gave RORgamma inh inactive, Gal4-VP16 FLuc inactive, B2AR arrestin inactive and NPSR antag inconclusive.
For CC1S/C(=N/N=C/c2cccc([N+](=O)[O-])c2)NC1=O (centres undefined) the results were RORgamma inh inactive, Gal4-VP16 FLuc inactive, B2AR arrestin inactive and NPSR antag inactive.
For O=C(Nc1ncc(Cc2cccc(C(F)(F)F)c2)s1)c1ccc(-c2cccc([N+](=O)[O-])c2)o1 the results were RORgamma inh 7.1µM, Gal4-VP16 FLuc 4.5µM, B2AR arrestin inactive and NPSR antag inactive.
For CCOc1ccc(N(CC(=O)NC2CC3CCC2C3)S(=O)(=O)c2ccc(C)cc2)cc1 (centres undefined) the results were RORgamma inh inactive, Gal4-VP16 FLuc inactive and B2AR arrestin inactive.
`O=c1c(O)c(-c2cccs2)oc2ccccc12` gave RORgamma inh 22µM, Gal4-VP16 FLuc inactive[0.365 µM], B2AR arrestin inactive and NPSR antag inactive.
Screening OC[C@H]1NC[C@H](O)[C@@H](O)[C@H]1O returned RORgamma inh inactive and Gal4-VP16 FLuc inactive.
`N#CC1=C(N)N2C(=C(C#N)C1c1ccc(Br)cc1)Nc1ccccc12` (centres undefined) gave RORgamma inh inconclusive, Gal4-VP16 FLuc 11µM, B2AR arrestin inactive and NPSR antag inactive.
Screening CN1C(=O)/C(=C/c2cc(C(C)(C)C)c(O)c(C(C)(C)C)c2)NC1=S returned RORgamma inh 7.08µM, Gal4-VP16 FLuc inconclusive, B2AR arrestin inactive and NPSR antag inactive.
Screening CCn1c(SCC(=O)N/N=C/C=C/c2ccco2)nnc1-c1ccc(OC)cc1 returned RORgamma inh inactive, Gal4-VP16 FLuc inactive, B2AR arrestin inactive and NPSR antag inactive.
`COc1ccccc1-c1cc(C(F)(F)F)nc(S(=O)(=O)CCCC(=O)NCc2ccc(F)cc2)n1` gave RORgamma inh 8.9µM, Gal4-VP16 FLuc inconclusive, B2AR arrestin inactive and NPSR antag inconclusive.
`CCCNc1nc(N)nc(-c2cc(Cl)ccc2OC)n1` gave RORgamma inh inactive, Gal4-VP16 FLuc inactive, B2AR arrestin inactive and NPSR antag inactive.
COc1ccc(CCNC(=O)CCC(=O)N2CC(C)Oc3ccccc32)cc1OC (centres undefined) was read as RORgamma inh inactive, Gal4-VP16 FLuc inactive and B2AR arrestin inactive.
`COc1ccccc1C(=O)NCCC(=O)NCC(c1ccco1)N1CCCC1` (centres undefined) gave B2AR arrestin inactive.
Screening CCOc1ccc(/C=N/NC(=S)NC2CC3CCC2C3)cc1 (centres undefined) returned RORgamma inh 5µM, Gal4-VP16 FLuc inconclusive, B2AR arrestin inconclusive and NPSR antag inactive.
For CCNC(=S)N/N=C/c1c(Cl)cccc1Cl the results were RORgamma inh 2.5µM, Gal4-VP16 FLuc 2.8µM, B2AR arrestin inactive and NPSR antag inactive.

Screening results from PubChem BioAssay.
